According to PubChem BioAssay AID1159569 (Broad Institute, 2015):
Potency and affinity values are given separately. Records with an inconclusive call do not appear. Active and inactive are the calls of the source. No rule for the calls is given here.

Test: toxicity to human HepG2 hepatoma cells – cell-based, plate reader, dry powder samples, cytotoxicity control, dose response (AID 1159569)
Conditions: HepG2 cytotoxicity counterscreen; series mostly up to 50 µM; activity change, negative = cytotoxicity: at the top concentration

| Compound | activity change, negative = cytotoxicity |
| --- | --- |
| COc1ccc(NC(=O)N2CCC3(CC2)CN(C(=O)C2CCC2)[C@H](CO)c2c3c3ccc(OC)cc3n2C)cc1 | -24.5% (inactive) |
| COc1ccc2c3c([nH]c2c1)[C@H](CO)N(C(=O)C1CCOCC1)CC31CCN(Cc2nccs2)CC1 | -3.5% (inactive) |
| CCCNC(=O)c1cc2c(c(-c3cccc(-c4cc5ccccc5o4)c3)n1)[C@H](CCO)N(C(=O)NC(C)C)C2 | -31.5% (inactive) |
| OC[C@H]1CC[C@@H]2O[C@H](CCc3ccc(C#CCc4ccccc4)cc3)[C@H](n3cc(-c4ccccc4)nn3)C[C@@H]2O1 | -31.8% (inactive) |
| C[C@H]1CN([C@@H](C)CO)C(=O)c2c(c3ccccc3n2C)-c2ccccc2CO[C@@H]1CN(C)C(=O)Nc1ccc(-c2ccccc2)cc1 | -18.3% (inactive) |
| COc1cccc(S(=O)(=O)N(C)C[C@@H]2OCc3ccccc3-c3c(n(C)c4ccccc34)C(=O)N([C@H](C)CO)C[C@@H]2C)c1 | -41.5% (inactive) |
| C[C@@H]1CN([C@@H](C)CO)C(=O)c2cccc(NC(=O)c3nc4ccccc4s3)c2O[C@H]1CN(C)C(=O)Nc1ccc2c(c1)OCO2 | -8.51% (inactive) |
| COc1ccc(-c2ccc([C@H]3[C@H](C#N)N(C(=O)c4cccc(F)c4)[C@H]3CO)cc2)cc1 | -21.9% (inactive) |
| CCCC#Cc1ccc2c(c1)O[C@H](CN(C)C(=O)Nc1ccc(OC)cc1)[C@H](C)CN([C@H](C)CO)S2(=O)=O | -25.5% (inactive) |
| COc1ccccc1S(=O)(=O)N(C)C[C@H]1OCc2ccccc2-c2c(n(C)c3ccccc23)C(=O)N([C@@H](C)CO)C[C@@H]1C | 0.808% (inactive) |
| COc1cccc(C#Cc2cnc3c(c2)C(=O)N([C@@H](C)CO)C[C@H](C)[C@@H](CN(C)C(=O)C2CCCCC2)O3)c1 | -33.1% (inactive) |
| Cc1ccc(S(=O)(=O)N(C)C[C@H]2OCc3ccccc3-c3c(n(C)c4ccccc34)C(=O)N([C@@H](C)CO)C[C@@H]2C)cc1 | -21.5% (inactive) |
| O=C(c1ccc(F)cc1)N1CC(=O)N2[C@H](C1)[C@@H](c1ccc(-c3cccnc3)cc1)[C@@H]2CO | -6.43% (inactive) |
| O=C(c1ccncc1)N1CC(=O)N2[C@H](C1)[C@@H](c1ccc(-c3cccnc3)cc1)[C@@H]2CO | -13.9% (inactive) |
| CC(C)(C)[S@@](=O)N1Cc2cc(C(=O)N[C@@H]3CCN(Cc4ccccc4)C3)nc(-c3cccc(-c4cccnc4)c3)c2[C@H]1CCO | -19.4% (inactive) |
| COc1ccc2c3c(n(C)c2c1)[C@@H](CO)N(C(=O)C1CCCC1)CC31CCN(C(=O)Nc2cccc(F)c2)CC1 | -32.3% (inactive) |
| C[C@H]1CN([C@@H](C)CO)C(=O)Cc2cc(NC(=O)Nc3ccc(C(F)(F)F)cc3)ccc2O[C@@H]1CN(C)C(=O)Nc1ccc2c(c1)OCO2 | -11.8% (inactive) |
| CO[C@@H]1CN(C)C(=O)c2ccc(NC(=O)Nc3ccccc3F)cc2OC[C@@H](C)N(Cc2ccccc2F)C[C@H]1C | -9.48% (inactive) |
| C[C@@H]1CN([C@@H](C)CO)C(=O)c2cccc(NC(=O)C3CC3)c2O[C@@H]1CN(C)C(=O)Nc1ccc(C(F)(F)F)cc1 | -8.27% (inactive) |
| Cc1ccc(-c2ccccc2[C@H]2[C@@H](C#N)N(C(=O)c3cccc(F)c3)[C@H]2CO)cc1 | -18.3% (inactive) |
| C[C@H]1CN([C@@H](C)CO)C(=O)c2c(c3ccccc3n2C)-c2ccccc2CO[C@@H]1CN(C)S(=O)(=O)c1ccc(F)cc1 | -19% (inactive) |
| COc1ccc(C#Cc2ccc3c(c2)O[C@@H](CN(C)S(=O)(=O)c2ccccc2F)[C@@H](C)CN([C@@H](C)CO)S3(=O)=O)cc1 | -31.4% (inactive) |
| CC(C)CNC[C@@H]1[C@@H](c2ccccc2)[C@@H](CO)N1Cc1ccc(F)cc1 | -28% (inactive) |
| COc1ccc(S(=O)(=O)Nc2cccc3c2O[C@H](CN(C)Cc2ccc(-c4ccccc4)cc2)[C@@H](C)CN([C@H](C)CO)C3=O)cc1 | -13.1% (inactive) |
| COc1ccc(S(=O)(=O)Nc2ccc3c(c2)CC(=O)N([C@@H](C)CO)C[C@H](C)[C@H](CN(C)S(=O)(=O)c2ccc(C)cc2)O3)cc1 | -23.3% (inactive) |
| C[C@@H](NC(=O)C[C@H]1C[C@@H]2c3cc(NS(=O)(=O)c4ccc(F)cc4)ccc3O[C@@H]2[C@H](CO)O1)c1ccccc1 | -16.7% (inactive) |
| COc1ccc(-c2ccccc2[C@H]2[C@@H](C#N)N(C(=O)C3CCCCC3)[C@H]2CO)cc1 | -11.1% (inactive) |
| CC(C)(C)S(=O)N1Cc2cc(C(=O)NCc3ccc(Oc4ccccc4)cc3)nc(-c3cccc(-c4cccc(F)c4)c3)c2[C@@H]1CCO (stereo not given in full) | 2.11% (inactive) |
| Cc1nc(N2[C@H](CO)[C@H](c3ccccc3)[C@H]2CNCC2CCCC2)sc1C | -35.8% (inactive) |
| CCCNC(=O)N1[C@H](C#N)[C@H](c2ccc(C#Cc3cccc(F)c3)cc2)[C@H]1CO | -49.6% (inactive) |
